In PubChem BioAssay (NCATS):
Results filed as inconclusive are left out. Calls of active or inactive are those of the source. The call rests on the fitted dose curve; in most records, active means well fitted curve in the direction sought with a large enough effect; inconclusive means small, poorly fitted or top-dose-only effect, or another doubt; inactive means no such curve, though single readings can be large; an effect the other way counts as inactive or inconclusive. Peptide text beside a SMILES is read from it.

Tests used:
[1] = qHTS to identify inhibitors of the type 1 interferon - major histocompatibility complex class I in skeletal muscle: primary screen against the NCATS Pharmaceutical Collection (AID 1347407); settings: human skeletal muscle cells, IFN-b-induced MHC-I HiBiT luminescence, 24 h; series mostly up to 45.9 µM;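 further: luminescence of HiBiT knocked into endogenous HLA-B as interferon-induced MHC class I level; on the % scale 0 is the no-effect control and ±100 the full control effect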
Outline: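 Immortalized human myoblasts (C25cl48) with HiBiT knocked into endogenous HLA-B*08:01 were stimulated with 4 ng/ml IFN-beta and treated with compounds (8-point, 1:5, top 46 uM final) for 24 h at 37 C; HiBiT lytic luminescence read.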

[2] = qHTS to identify inhibitors of the type 1 interferon - major histocompatibility complex class I in skeletal muscle: primary screen against the NCATS Mechanism Interrogation Plate v5.0 (MIPE) Libary (AID 1347411); settings: iHSKM cells + IFN-b, HiBiT-tagged MHC-I luminescence, 24 h; series mostly up to 45.8 µM;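 further: plate controls were vehicle for no effect and reference inhibitor for full effect; nearly all actives have a fitted effect of over 65% in size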
Outline: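 IFN-beta-driven (4 ng/ml) HLA-B-HiBit expression in CRISPR-tagged C25cl48 myoblasts; compounds 11-pt, 1:3, max 46 uM, 24 hr exposure; lytic NanoLuc complementation luminescence.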

[3] = molecular target: Protein phosphatase 1D (Homo sapiens) (UniProt O15297); assay: RapidFire Mass Spectrometry qHTS Assay for Modulators of WT P53-Induced Phosphatase 1 (WIP1) (AID 1347424); settings: WIP1 dephosphorylation of phosphopeptide, RapidFire MS; series mostly up to 63 µM;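 further: amount of dephosphorylated VEPPL-S-QETFS peptide product formed by WIP1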; further: potency means the concentration at half of the fitted maximal effect;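 on activity change, negative = inhibition: plate controls were DMSO wells for no effect and GSK830371 inhibitor control at 10 µM for full effect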
Chain of Protein phosphatase 1D (Homo sapiens) (O15297 whole entry, looked up): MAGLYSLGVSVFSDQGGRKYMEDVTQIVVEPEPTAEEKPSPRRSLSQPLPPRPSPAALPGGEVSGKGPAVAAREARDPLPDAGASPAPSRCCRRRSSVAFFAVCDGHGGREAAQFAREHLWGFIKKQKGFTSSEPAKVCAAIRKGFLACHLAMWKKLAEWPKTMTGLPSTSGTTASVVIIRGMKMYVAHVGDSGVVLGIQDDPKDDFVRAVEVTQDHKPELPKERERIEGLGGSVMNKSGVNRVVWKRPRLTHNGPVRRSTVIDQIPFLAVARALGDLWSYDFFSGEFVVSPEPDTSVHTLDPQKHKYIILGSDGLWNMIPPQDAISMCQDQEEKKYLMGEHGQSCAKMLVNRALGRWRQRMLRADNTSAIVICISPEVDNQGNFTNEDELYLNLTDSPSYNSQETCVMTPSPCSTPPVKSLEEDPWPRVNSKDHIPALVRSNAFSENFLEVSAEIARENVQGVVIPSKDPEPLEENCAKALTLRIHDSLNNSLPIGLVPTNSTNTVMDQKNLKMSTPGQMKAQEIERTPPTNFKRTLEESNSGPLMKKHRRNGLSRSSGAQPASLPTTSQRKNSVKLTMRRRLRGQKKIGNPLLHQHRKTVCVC
Outline: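 Mass-spectrometric measurement of dephosphorylated peptide after a 5 min room-temperature reaction of 10 nM WIP1 with 2 uM phosphopeptide, following 1 h compound preincubation in 30 mM MgCl2 buffer.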

[4] = molecular target: Protein phosphatase 1D (Homo sapiens) (UniProt O15297); assay: Rhodamine-PBP qHTS Assay for Modulators of WT P53-Induced Phosphatase 1 (WIP1) (AID 1347425); settings: recombinant WIP1, Rhodamine-PBP phosphate fluorescence, real-time; series mostly up to 57.5 µM; further: % of control where 0% means no effect
Outline: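 WIP1 (5 nM final) was preincubated with compound for 1 hour at room temperature. It then dephosphorylated 10 uM VEPPL-pS-QETFS peptide in Tris-HCl pH 7.5 with 30 mM MgCl2. Released Pi was detected by 10 uM Rh-PBP fluorescence (ex 525/em 598 nm) read at 1-min intervals for 11 min, as delta f1 - f0.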

[5] = Primary qHTS for inhibitors of La Crosse Virus (LACV) - induced cell death in SH-SY5Y cells (AID 1508616); settings: SH-SY5Y LACV cytopathicity rescue, ATP luminescence, 6 d; series mostly up to 4.29 µM;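 further: top concentration of the series differs between compounds; 0% = infected DMSO wells and 100% = uninfected DMSO wells; higher means more rescue of cells from virus-induced death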
Outline: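 Screening measures cell viability in LACV-infected SH-SY5Y cultures. Compound was added before virus (0.01 MOI), and ATP was detected by luminescence 6 days later.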

[6] = qHTS for inhibitors of adenylyl cyclases using a fission yeast platform: a pilot screen against the NCATS LOPAC library (AID 1347410);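 further: plate controls were DMSO vehicle for no effect and DPI positive control for full effect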; settings: S. pombe CHP2027, fbp1-GFP fluorescence, 18 h, yeast expressing mammalian AC9 and human GNAS; series mostly up to 57.5 µM
Outline: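 S. pombe CHP2027 (AC9-GNAS-PDE4D2) carrying a PKA-repressed fbp1-GFP reporter was exposed to LOPAC compounds (final up to 57 µM) for 18 h at 30C in the dark, in EMM with histidine, lysine and uracil; GFP gain-of-signal read by laser scanning cytometry.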

[7] = Validation qHTS assay for inhibitors of Activation Induced Cytidine Deaminase (AID): UDG Counterscreen signal (AID 1347427); settings: biochemical UDG counterscreen, fluorescence signal; series mostly up to 115 µM; further: 0% is about no effect
Outline: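 Fluorescence at 560 nm excitation, 665 nm emission reports UDG signal after 250 mM NaOH (2x) addition and 30 min. Enzymes (AID 1 uM, UDG 2 U/mL, at 4/3x) preincubated 10 min with compound, then 4 h with 4x 250 nM DJC20/DJC23 substrate at room temperature.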

[8] = molecular target: Single-stranded DNA cytosine deaminase (Homo sapiens) (UniProt Q9GZX7); assay: Validation qHTS assay for inhibitors of Activation Induced Cytidine Deaminase (AID): AID signal (AID 1347429); settings: Recombinant AID, FRET ssDNA deamination with UDG, fluorescence; series mostly up to 115 µM; further: on the % scale 0 is the no-effect control and ±100 the full control effect
Chain of Single-stranded DNA cytosine deaminase (Homo sapiens) (Q9GZX7 whole entry, looked up): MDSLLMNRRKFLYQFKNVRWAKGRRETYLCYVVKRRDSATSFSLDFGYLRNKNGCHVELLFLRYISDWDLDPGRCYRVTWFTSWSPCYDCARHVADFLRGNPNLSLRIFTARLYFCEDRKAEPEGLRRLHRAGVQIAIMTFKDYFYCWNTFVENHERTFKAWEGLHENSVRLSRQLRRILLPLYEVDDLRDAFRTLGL
Outline: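 Compounds (up to 114 uM final) are tested against AID plus UDG using DJC20/DJC23 FRET substrate. Reactions incubate 4 hr at room temperature, receive NaOH for 30 min, and are read at Ex 540/Em 590 nm.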

[9] = molecular target: Calcium and integrin-binding protein 1 (Homo sapiens) (UniProt Q99828); assay: Validation qHTS for Identification of Calcium Integrin Binding protein 1 (CIB1) Competitor (AID 1508618); settings: CIB1-GST / FITC-alphaIIb peptide fluorescence polarization; series mostly up to 114 µM; further: on the % scale 0 is the no-effect control and ±100 the full control effect
Chain of Calcium and integrin-binding protein 1 (Homo sapiens) (Q99828 whole entry, looked up): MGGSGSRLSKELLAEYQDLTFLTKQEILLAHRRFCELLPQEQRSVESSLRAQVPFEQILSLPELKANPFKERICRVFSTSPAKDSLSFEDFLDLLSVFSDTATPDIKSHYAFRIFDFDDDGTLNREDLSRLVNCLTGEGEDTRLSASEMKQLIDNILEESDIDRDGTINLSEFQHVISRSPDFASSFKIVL
Outline: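 Fluorescence polarization with 1 uM CIB1-GST and 100 nM FITC-alphaIIb peptide in HEPES pH 7.4, NaCl, 5 mM CaCl2, Tween20. Compounds at up to 114 uM final, preincubated with protein 15 min; read after 15 min more at RT.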

Nc1ccc(S(N)(=O)=O)cc1
inactive: Potency [1] | Potency [2] | Potency [3] | outcome [4] | Potency [5]

O=C(O)c1cc(=O)c2c(OCC(O)COc3cccc4oc(C(=O)O)cc(=O)c34)cccc2o1
inactive: Potency [1] | Potency [2] | Potency [3] | outcome [4] | Potency [5]

Cc1cc2cc3c(C)cc(=O)oc3c(C)c2o1
inactive: Potency [1] | Potency [2] | Potency [3] | outcome [4] | Potency [5]

O=C(O)c1cccc(-c2noc(-c3ccccc3F)n2)c1
inactive: Potency [1] | Potency [2] | Potency [3] | outcome [4] | Potency [5]

COC(=O)[C@H](Cc1ccccc1)NC(=O)[C@@H](N)CC(=O)O (H-Asp-Phe-OMe)
inactive: Potency [1] | Potency [2] | Potency [3] | outcome [4] | Potency [5]

Cc1c(OCC(F)(F)F)ccnc1CS(=O)c1nc2ccccc2[nH]1 (centres undefined)
inactive: Potency [1] | outcome [6] | Potency [2] | Potency [3] | Potency [7] | outcome [8] | Potency [5] | outcome [9]

CN(C)c1ccc(O)c2c1C[C@H]1C[C@H]3[C@H](N(C)C)C(=O)C(C(N)=O)=C(O)[C@@]3(O)C(=O)C1=C2O
inactive: Potency [1] | Potency [2] | Potency [3] | outcome [4] | Potency [5]

O=C(c1ccccc1)c1ccc2n1CCC2C(=O)O (centres undefined)
inactive: outcome [8] | outcome [9]

COc1cc2nc(N3CCN(C(=O)C4CCCO4)CC3)nc(N)c2cc1OC (centres undefined)
inactive: outcome [8]

NNc1nncc2ccccc12
inactive: outcome [9]

COc1ccc(C2(C#N)CCC(C(=O)O)CC2)cc1OC1CCCC1 (centres undefined)
inactive: Potency [2]

O=c1cc(N2CCOCC2)oc2c(-c3ccccc3)cccc12
inactive: Potency [2] | Potency [7] | outcome [8]

COc1cc2c(N3CCN(C(=O)Nc4ccc(OC(C)C)cc4)CC3)ncnc2cc1OCCCN1CCCCC1
inactive: Potency [2] | Potency [3]

CCCCCCCCOc1ccccc1C(=O)Nc1ccc(C(=O)OCC[N+](C)(CC)CC)cc1
inactive: Potency [1] | Potency [3] | Potency [5]

O=C1c2c(O)cc(O)cc2OC(c2ccc(O)c(O)c2)C1O (centres undefined)
inactive: Potency [2] | Potency [7] | outcome [8] | Potency [5]

O=C1CCc2ccc(OCCCCN3CCN(c4cccc(Cl)c4Cl)CC3)cc2N1
inactive: Potency [1] | Potency [3] | Potency [5]

Nc1nc(Cl)nc2c1ncn2[C@H]1C[C@H](O)[C@@H](CO)O1
inactive: Potency [2]

CC(C)(S)[C@@H](N)C(=O)O
inactive: activity change, negative = inhibition [2] -26.4% [at 5.1 µM]

NC(=O)Cc1cccc(C(=O)c2ccccc2)c1N
inactive: Potency [1] | Potency [3] | Potency [5]

CC(=O)O[C@H]1C(=O)[C@@]2(C)C([C@H](OC(=O)c3ccccc3)[C@]3(O)C[C@H](OC(=O)[C@H](O)[C@@H](NC(=O)c4ccccc4)c4ccccc4)C(C)=C1C3(C)C)[C@]1(OC(C)=O)CO[C@@H]1C[C@@H]2O (some centres undefined)
inactive: Potency [2] | Potency [7] | outcome [8] | Potency [5]

Clc1ccc(C(Cn2ccnc2)OCc2ccc(Sc3ccccc3)cc2)c(Cl)c1 (centres undefined)
inactive: Potency [1] | Potency [3] | Potency [5]

C[Se]CCC(N)C(=O)O (centres undefined)
inactive: Potency [2]

COC(=O)N[C@H](C(=O)N[C@@H](Cc1ccccc1)[C@@H](O)CN(Cc1ccc(-c2ccccn2)cc1)NC(=O)[C@@H](NC(=O)OC)C(C)(C)C)C(C)(C)C
inactive: Potency [1] | Potency [3] | Potency [5]

C=C(c1ccc(C(=O)O)cc1)c1cc2c(cc1C)C(C)(C)CCC2(C)C
active: Potency [3] 4.47 µM
inactive: Potency [1] | Potency [5]

O=c1c(O)c(-c2ccc(O)cc2O)oc2cc(O)cc(O)c12
inactive: Potency [2] | Potency [7] | outcome [8] | Potency [5]

CC(=O)NC[C@H]1CN(c2ccc(N3CCOCC3)c(F)c2)C(=O)O1
inactive: Potency [2]

CCOC(=O)C(C)Oc1cccc2c(=O)n(CC(=O)Nc3ccc4c(c3)OCCO4)ccc12 (centres undefined)
inactive: Potency [2] | Potency [7] | outcome [8] | Potency [5] | outcome [9]

NCCCCNCCCN
inactive: outcome [6] | Potency [7] | outcome [8] | Potency [5] | outcome [9]

Cc1cc(O)c2c(c1)C(=O)c1cc(O)cc(O)c1C2=O
inactive: Potency [2] | Potency [7] | outcome [8] | Potency [5]

O=c1oc2cc(O)ccc2s1
inactive: Potency [2]

COc1cc2c(cc1OC)C1CC(=O)C(CC(C)C)CN1CC2 (centres undefined)
inactive: Potency [2] | Potency [7] | outcome [8] | Potency [5] | outcome [9]

NS(=O)(=O)c1cc(C(=O)O)c(NCc2ccco2)cc1Cl
inactive: Potency [1] | Potency [3] | Potency [5]

C[C@@H](N)C1CCC(C(=O)Nc2ccncc2)CC1 (some centres undefined)
inactive: Potency [2] | Potency [7] | outcome [8] | Potency [5] | outcome [9]

COc1ccc2cc([C@H](C)C(=O)O)ccc2c1
inactive: Potency [2] | Potency [3] | Potency [7] | outcome [8] | Potency [5] | outcome [9]

CC(C)c1nc(CN(C)C(=O)N[C@H](C(=O)N[C@@H](Cc2ccccc2)C[C@H](O)[C@H](Cc2ccccc2)NC(=O)OCc2cncs2)C(C)C)cs1
inactive: Potency [1] | Potency [3] | Potency [5]
